The text below walks through data of the supplement of paper PMC7866885, “A novel bicyclic 2,4-diaminopyrimidine inhibitor of Streptococcus suis dihydrofolate reductase” (PeerJ, 2021).

Molecules are shown by their SMILES. ± gives the standard deviation.

This assay has as its system Streptococcus suis HE06. Description: percent growth relative to DMSO control; higher = less growth inhibition. As to conditions: 10 µM; incubation time 18 h. Here is the method:
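CLSI broth microdilution: 5x10^4 CFU of Streptococcus suis (strain P1/7 or HE06) incubated with 10 µM Pathogen Box compound in cation-adjusted Mueller Hinton broth, 37 °C, 5% CO2, 18 h. Growth read as OD600 and expressed as percent of the DMSO-treated control (100%); mean ± SD of three independent experiments.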
On to `CC(C(=O)Nc1ccc2oc(-c3ccncc3)nc2c1)c1ccccc1` (stereo not drawn), for which the percent growth came out at 81.1 ± 11%. Next, `NS(=O)(=O)c1cncc(-c2ccc3nccc(-c4cn[nH]c4)c3n2)c1`: 102 ± 33%; `NCCCC(N)(C(=O)O)C(F)F` (stereo not drawn): 84.8 ± 12%. Next, `O=C(Nc1nnc(S)s1)c1cc(Br)ccc1Cl`: 107 ± 10%; `CCOc1ccccc1NC(C)C(=O)Nc1cc(C(F)(F)F)ccc1N1CCOCC1` (stereo not drawn): 115 ± 20%; `COc1ccc(C2=NN(C3CCCCCC3)C(=O)[C@@H]3CC=CC[C@H]23)cc1OCCCCOc1ccc(-c2nn[nH]n2)cc1`: 0%. `CCCCc1ccc(C(=O)Nc2nccc3ccccc23)nc1` came in with a percent growth of 32.4 ± 32%. The value for `COc1ccc(-c2cnc3ccc(N4CCCC4)nn23)cc1OC` was 48.8 ± 40%; that for `Cc1cc(C)cc(COc2ccc3c(C)c(CCC(=O)O)c(=O)oc3c2C)c1` was 39.9 ± 40%; that for `CC(C)(CN)c1nc(-c2ccc(Cl)c(O)c2)c(-c2ccnc(N)n2)[nH]1` was 90.9 ± 6.5%.

The compound `c1cc(C2=NCCN2)cc(-c2cc(-c3ccc(C4=NCCN4)cc3)no2)c1` returned a percent growth of 103 ± 19%. With `Cc1nn(C)cc1C(C)Nc1nncc(-c2ccc(C(F)(F)F)cc2)n1` (stereo not drawn), the percent growth was found to be 116 ± 20%. Compound `COc1ccc(-c2cnc3cnc(-c4cccc(OC(C)C)c4)cn23)cc1` yielded a percent growth of 59 ± 50%.

On to `Cc1nn(C(=O)Nc2cccc(C(F)(F)F)c2)c(C)c1Sc1ncccn1`, for which the percent growth is 25.4 ± 40%. The compound `c1ccc(Oc2ccc(-c3cncc(-c4ccc5[nH]ccc5c4)n3)cc2)cc1` came in with a percent growth of 109 ± 24%. `CCc1nc2ccc(Cl)cn2c1C(=O)NCc1ccc(N2CCC(c3ccc(OC(F)(F)F)cc3)CC2)cc1` yielded a percent growth of 89.9 ± 15%. The value for `O=C(Nc1cnc2ccccc2c1)c1cccc(-n2cnnn2)c1` was 110 ± 2.4%; that for `CS(=O)(=O)c1cccc(-c2cnc3[nH]cc(-c4ccc(CCC(=O)O)cc4)c3c2)c1` was 68.7 ± 5.5%.

On to `NCCC(O)C(=O)N[C@@H]1C[C@H](N)[C@@H](OC2O[C@H](CN)[C@@H](O)[C@H](O)[C@H]2O)[C@H](O)C1OC1O[C@H](CO)[C@@H](O)[C@H](N)[C@H]1O` (stereo partly drawn), for which the percent growth is 104 ± 4.8%. Next, `O=C(NC1CC1)c1ccc(N2CCC(Cc3ccccc3)CC2)nc1`: 91.7 ± 9.1%.

In the case of `Nc1ccc(C(=O)Nc2ccc(-c3nc4ccccc4o3)cc2)cc1`, the percent growth stood at 105 ± 4.4%. `CCOc1ccc(-c2nc(CNCCc3ccc(F)cc3)cs2)cc1` displayed a percent growth of 97.3 ± 4.6%. `CC(C)(C)OC(=O)N1CCN(c2nccc(-c3ccc(-c4ccc(Cl)cc4)s3)n2)CC1` registered a percent growth of 88.2 ± 12%. `COc1ccc(OC(C)C(=O)Nc2ccc(Cl)cc2C)cc1` (stereo not drawn): the percent growth amounted to 107 ± 13%. Compound `O=C(C1CCCCC1)N1CC(=O)N2CCc3ccccc3C2C1` (stereo not drawn) came in with a percent growth of 79.3 ± 24%. Regarding `CCOC(=O)c1noc(N)c1-c1ccccc1`, the percent growth worked out at 107 ± 2.4%. As to `O=C(NC1CCN(c2ccnc3ccccc23)C1)c1cccc(C(F)(F)F)c1` (stereo not drawn), the percent growth worked out at 106 ± 30%.

`Cc1ccc2[nH]c3c(NCCN(C)C)ncnc3c2c1`: the percent growth turned out to be 96.1 ± 12%. On to `CCCNC(=O)N1CCC2(CC1)CC(=O)c1cc(C)ccc1O2`, for which the percent growth stood at 87.9 ± 23%.

As to `c1ccc(-c2[nH]c3ccccc3c2C(c2ccccn2)N2CCCC2)cc1` (stereo not drawn), the percent growth worked out at 88.5 ± 4.3%. The value for `COc1cccc(OCC(=O)c2ccc(Br)cc2)c1` was 57.7 ± 50%; that for `COc1cc(OC)cc(C(=O)NCC2Cc3cc(Cl)cc(-c4ccncc4)c3O2)c1` (stereo not drawn) was 90 ± 28%. For `O=C1COCc2ccc(Br)cc2N1Cc1ccc(C(F)(F)F)cc1`, the percent growth worked out at 84.3 ± 26%. The value for `Clc1cccc(C(c2ccc(CN3CCNCC3)cc2)n2ccnc2)c1` (stereo not drawn) was 96.6 ± 38%; that for `COc1cccc(-c2cc3c(Nc4cccnc4)nccc3[nH]2)c1` was 226 ± 230%; that for `O=C(c1ccc(NCCO)cc1)C1C[C@H]1c1ccc(Cl)cc1` (stereo partly drawn) was 147 ± 53%.

The compound `CCOc1ccc2cc(-c3nn(CC4CCN(C)CC4)c4ncnc(N)c34)ccc2c1` displayed a percent growth of 97 ± 13%. The value for `O=S(=O)(c1ccc(Cl)cc1)N1CCN(C(=S)NCc2ccco2)CC1` was 93.7 ± 22%.
